# ChEMBL document CHEMBL1157539, “Thousands of chemical starting points for antimalarial lead identification” (Nature, 2010)
# Tested on: Plasmodium falciparum
# Test: GSK_TCMDC: Inhibition of Plasmodium falciparum Dd2 in whole red blood cells, using parasite LDH activity as an index of growth. Test compounds present at 2uM
# Format: functional
row,SMILES,Inhibition [%]
1,CC1(C)NC(N)=NC(=N)N1OCc1cc(Cl)c(Cl)cc1CON1C(=N)N=C(N)NC1(C)C,100
2,CCn1c(Sc2ccc([N+](=O)[O-])c(C#N)c2)nnc1-c1ccc(Cl)cc1,7
3,O=C(NCC1CCN(Cc2cccc(C(F)(F)F)c2)C1)c1cc(-c2cccc(C(F)(F)F)c2)cs1.O=C(O)C(F)(F)F (stereo not given),74
4,CC(C)NCc1ccc(-c2cccc(-c3nc4cc(F)ccc4[nH]3)c2)cc1.O=C(O)C(F)(F)F,96
5,Cn1cncc1C(=O)Nc1cccc(-c2ccc(-c3nc4cc(F)ccc4[nH]3)cc2)c1,31
6,COc1cc2nc(NCc3nc4ccccc4[nH]3)nc(N)c2cc1OC.Cl,10
7,CCC(Nc1noc(-c2c(-c3ccccc3)noc2C)n1)c1ccccc1 (stereo not given),85
8,O=C(Nc1ccc(-c2ccccc2)s1)N[C@H]1CCN(Cc2ccc(OCCCN3CCCCC3)cc2)C1,40
9,COc1cccc(NC(=O)Nc2cc(-c3ccc4[nH]ncc4c3)cc3c2CNC3=O)c1,100
10,O=C(O)C(F)(F)F.c1ccc(CCNCc2ccc(-c3cccc(CNc4ccc5ncccc5c4)c3)cc2)cc1,17
11,CCc1c[nH]c2c(N(c3ccccc3)S(C)(=O)=O)cc(C(=O)N[C@@H](Cc3ccccc3)[C@H](O)CNC(C)(C)CCCC(C)C)cc12.O=CO,96
12,Cl.N=C(N)NN=C1C=Cc2cccc3cccc1c23,49
13,CCC(C)NC(=O)CN1CN(c2ccccc2)C2(CCN(C(=O)c3ccc4ccccc4c3)CC2)C1=O (stereo not given),78
14,Cc1nc2ccccc2c(O)c1[N+](=O)[O-],0
15,CN(c1ncc(-c2cccc(CNCc3ccccc3O)c2)cn1)C1CCCCC1,71
16,COc1ccccc1CCNc1ncnc2c1[nH]c1ccc(F)cc12,68
17,CCCCC(=O)Nc1nonc1-c1ccc(OCC)c(OCC)c1,95
18,CCCN(CCC)CCCNc1ccc(C(=O)Nc2ccc(C(C)C)cc2)cc1[N+](=O)[O-],38
19,CCC(O)c1ccc(Br)cc1NC(=O)c1cccc(Cl)c1 (stereo not given),52
20,O=S(=O)(Nc1ccc(CCN2CCC(N3CCCCC3)CC2)cc1)c1cccc2cccnc12,45

row,SMILES,Inhibition [%]
1,CCC(C)c1ccc(-n2c(Nc3ccccc3)nc3cc(S(N)(=O)=O)ccc32)cc1 (stereo not given),28
2,O=C(NC1c2ccccc2Oc2ccccc21)c1ccccc1O,0
3,Cc1cccc2nc(-c3cccc(-c4ccc(CNCCc5ccncc5)cc4)c3)[nH]c12.O=C(O)C(F)(F)F,100
4,CCOC(=O)c1c(CN(CC)CC)n(-c2ccccc2)c2cc(Br)c(O)cc12,46
5,Br.CCC(CCON1C(N)=NC(N)=NC1(C)C)c1ccc(Cl)c(Cl)c1 (stereo not given),98
6,Cc1c(C)c2c(c(C)c1O)CC[C@](C)(C(=O)N1CCC(CCN3CCC(c4c[nH]c5ccccc45)CC3)CC1)O2,74
7,CCCc1ccccc1OCC(O)CN(C1CCCC1)C1CCCC1.Cl (stereo not given),97
8,Nc1cccc(CNCc2ccc(-c3ccc(-c4nc5cc(C(F)(F)F)ccc5[nH]4)s3)cc2)c1.O=C(O)C(F)(F)F,98
9,CCOc1cc2ncnc(Nc3ccc(OCc4c(F)cccc4F)c(OC)c3)c2cc1OCC.Cl,60
10,CC(C)(C)c1ccc(CNC(=O)c2cc(CNC3CCC(N)CC3)ccc2O)cc1 (stereo not given),1
11,CCCCNc1cc(NCCCC)c2c(n1)[nH]c1ccccc12,94
12,COc1ccc(C(=O)NC(Nc2ccc([N+](=O)[O-])cc2)C(Cl)(Cl)Cl)cc1 (stereo not given),83
13,O=C(Nc1cccc(-c2cccc(CN3CCCC3)c2)c1)c1ccc(Cl)cc1.O=C(O)C(F)(F)F,32
14,CC(Oc1ccc(C(=O)c2ccc(F)cc2)cc1)C(=O)N1CCc2ccccc21 (stereo not given),95
15,O=C(Nc1ccc(-c2csc3nccn23)cc1)c1ccc(Cl)cc1,50
16,CCCCCCCN1CC[C@@H](CCCc2ccnc3ccc(OCCN4CCOCC4)cc23)[C@@H](CC)C1.O=C(O)C(=O)O,3
17,Nc1c(Cl)cc(C(O)CNCCCCCCOCCc2ccc(CO)s2)cc1Cl.O=C(O)/C=C/C(=O)O (stereo not given),71
18,Cn1cnc(CCNC(=O)c2ccc(-c3cccc(-c4nc5ccccc5[nH]4)c3)cc2)c1,14
19,COc1ccc(-c2onc(C(F)(F)F)c2-c2ccc(Br)cc2)c(O)c1,77
20,CC(C)(C)c1ccc(CN2CCCCC(NC(=O)c3cc(-c4ccccc4F)cs3)C2)cc1.O=C(O)C(F)(F)F (stereo not given),99
